From PubChem BioAssay AID588354 (The Scripps Research Institute Molecular Screening Center, 2011)
The whole screen tested about 360,000 compounds, of which about 430 (0.12%) were called active. Shown is part of a subset that was picked to be rich in actives. Values without a mark were called inactive.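 How the source made its calls: active means inhibition above the campaign mean plus 3 SD, with each screening campaign given its own cutoff (cut at about 60% in these data); inactive means the rest.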

Molecular target: Nuclear receptor coactivator 1 (Homo sapiens) (UniProt Q15788)
Sequence (Q15788 whole entry, looked up, the tested form may be a part): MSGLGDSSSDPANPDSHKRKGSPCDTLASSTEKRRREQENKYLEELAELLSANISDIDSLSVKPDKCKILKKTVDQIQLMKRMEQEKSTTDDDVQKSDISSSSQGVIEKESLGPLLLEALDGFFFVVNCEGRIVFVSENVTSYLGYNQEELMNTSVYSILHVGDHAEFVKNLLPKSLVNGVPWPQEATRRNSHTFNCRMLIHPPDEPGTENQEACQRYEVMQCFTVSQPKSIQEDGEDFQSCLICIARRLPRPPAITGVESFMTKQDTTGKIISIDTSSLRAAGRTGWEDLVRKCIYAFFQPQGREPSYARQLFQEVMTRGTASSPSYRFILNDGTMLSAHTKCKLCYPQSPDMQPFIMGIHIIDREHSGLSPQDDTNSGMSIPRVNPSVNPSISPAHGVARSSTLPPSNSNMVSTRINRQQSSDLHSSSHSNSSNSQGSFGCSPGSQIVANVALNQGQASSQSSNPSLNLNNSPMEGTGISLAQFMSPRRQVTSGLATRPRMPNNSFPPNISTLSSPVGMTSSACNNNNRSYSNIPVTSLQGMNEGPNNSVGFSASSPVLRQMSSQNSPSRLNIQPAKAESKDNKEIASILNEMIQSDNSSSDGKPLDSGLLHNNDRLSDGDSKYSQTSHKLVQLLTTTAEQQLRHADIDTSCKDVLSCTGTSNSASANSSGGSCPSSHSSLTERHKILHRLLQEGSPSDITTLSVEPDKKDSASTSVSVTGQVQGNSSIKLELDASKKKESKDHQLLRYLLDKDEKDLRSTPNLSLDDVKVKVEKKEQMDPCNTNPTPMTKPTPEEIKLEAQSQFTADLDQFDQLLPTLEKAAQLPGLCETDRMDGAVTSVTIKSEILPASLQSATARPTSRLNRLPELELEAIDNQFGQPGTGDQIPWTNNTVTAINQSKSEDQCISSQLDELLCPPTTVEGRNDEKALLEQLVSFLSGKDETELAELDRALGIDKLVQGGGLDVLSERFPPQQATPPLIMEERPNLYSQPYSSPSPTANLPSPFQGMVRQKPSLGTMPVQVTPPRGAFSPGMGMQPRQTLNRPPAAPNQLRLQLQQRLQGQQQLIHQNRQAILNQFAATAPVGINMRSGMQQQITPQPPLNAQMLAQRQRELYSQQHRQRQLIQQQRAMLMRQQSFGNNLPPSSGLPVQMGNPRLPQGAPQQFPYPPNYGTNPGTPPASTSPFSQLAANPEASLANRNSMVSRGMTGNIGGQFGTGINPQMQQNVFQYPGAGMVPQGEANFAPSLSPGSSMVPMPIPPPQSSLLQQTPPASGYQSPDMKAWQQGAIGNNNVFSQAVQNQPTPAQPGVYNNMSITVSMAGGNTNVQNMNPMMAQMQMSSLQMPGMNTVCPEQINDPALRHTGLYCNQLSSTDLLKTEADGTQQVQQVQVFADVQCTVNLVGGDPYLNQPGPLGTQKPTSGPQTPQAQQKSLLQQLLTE
Test: NCOA1 GAL4-fusion reporter inhibition – cell-based, luminescence, primary screen (AID 588354);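 further: 0% = DMSO treated cells and 100% = gossypol at 36 µM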
Conditions: HEK293 GAL4-SRC1 luciferase reporter, at 3.6 µM, hits give high values

| SMILES | inhibition |
| --- | --- |
| O=C(CN1C(=O)c2ccccc2S1(=O)=O)N1CCc2ccccc21 | 73% (active) |
| CCc1ccc(CN(C)C(=O)C2CCC(=O)N(Cc3cccc(OC)c3)C2)nc1 (centres undefined) | 5.84% |
| COCCCC1CCN(C(=O)C2CCC(=O)N(C3CCCCCC3)C2)CC1 (centres undefined) | 2.7% |
| CCOc1ccc(S(=O)(=O)N2CCC(C(=O)NCC(=O)Nc3cccc(Cl)c3C)CC2)cc1 | -15% |
| COc1cc(OC)cc(-c2cc3ccc(F)cc3cn2)c1 | -60% |
| CCn1nc(NC(=O)c2ccco2)c2cc3ccc(C)cc3nc21 | 5.64% |
| CC1=C(C(=O)N(C)C)C(c2ccccc2OC(F)F)NC(=O)N1 (centres undefined) | 4.69% |
| CC(C)(C)NC(=O)C(c1ccco1)N(Cc1ccc2c(c1)OCO2)C(=O)Cn1nnc2ccccc21 (centres undefined) | 11.9% |
| Cc1cccc(C(=O)N2CCCC(Nc3ccc(C(C)C)cc3)C2)n1 (centres undefined) | 1.61% |
| C=CC[C@H](CC(=O)OC(C)(C)C)C(=O)OC[C@H]1CCCN1C(=O)[C@H](CC=C)CC(=O)N(CCO)Cc1ccccc1 | -0.47% |
| O=C(Nc1cc2c3c(c1)C1CCCC1CN3CC1CCCC21)c1ccc([N+](=O)[O-])cc1 (centres undefined) | -2.56% |
| O=C(NC(Nc1nc2ccc([N+](=O)[O-])cc2s1)(C(F)(F)F)C(F)(F)F)c1ccccc1 | 68.3% (active) |
| C=CCn1c(SCc2cc(C(=O)OC)c(C)o2)nnc1-c1ccncc1 | -8.14% |
| CCN(CC)C(=O)[C@H]1C[C@H](CC(=O)NCC23CC4CC(CC(C4)C2)C3)C(=O)N2CCc3c([nH]c4cc(CCC(=O)N(C)C)ccc34)[C@]12C | 4.03% |
| Nc1cc2c(cc1Br)-c1ccc(F)cc1C2=O | -13.1% |
| COC(=O)c1ccc(NC(=O)CSc2nncc3ccc(OC)c(OC)c23)cc1 | -23.3% |
| O=C(O)C1C2CC2CN1C(=O)c1ccc(Cl)cc1Cl (centres undefined) | 10.7% |
| CCOC(=O)NC(=O)CSc1nnc(SCCC(=O)O)s1 | -8.78% |
| CCOc1ccc(-n2cnnn2)cc1S(=O)(=O)N1CCC(C)CC1C (centres undefined) | 4.05% |
| COc1ccc(C2=Nn3c(nnc3-c3ccccc3OC)SC2)cc1OC1CCCC1 | -15.9% |
| COc1ccc(OC)c(NC(=O)CN(C)CCOc2ccc(Br)cc2)c1 | -10.8% |
| Nc1nc(SCC(=O)N2CCN(S(=O)(=O)c3ccc(Cl)cc3)CC2)n[nH]1 | 9.56% |
| CCOc1ccc(CNC(=O)C2CC(=O)N(C3CCCC3)C2)cc1OC (centres undefined) | -4.04% |

| SMILES | inhibition |
| --- | --- |
| O=C(Nc1cc(-c2ccccc2)nn1-c1ccccc1F)c1ccc([N+](=O)[O-])cc1 | -16.9% |
| O=C(Cc1ccccn1)c1ccc(O)cc1O | -0.25% |
| CC[C@H]1CN2CCc3cc(OC)c(OC)cc3[C@@H]2C[C@@H]1C[C@H]1NCCc2cc(OC)c(OC)cc21 | 94.8% (active) |
| CCN(CC)S(=O)(=O)c1ccc(N2CCN(C)CC2)c(NC(=O)Nc2ccccc2F)c1 | -0.49% |
| CCC(C)c1ccccc1NC(=O)CN(C)CC(=O)Nc1ccccc1SC (centres undefined) | 3.11% |
| O=C(NCc1ccccc1)C(c1ccco1)N(C(=O)c1csnn1)c1ccccc1F (centres undefined) | -7.13% |
| CCOc1cc(CNCc2ccccn2)ccc1OCC(=O)NC(C)(C)C | 10.8% |
| COc1cccc(OCc2cc(/C=N/NC(=O)c3nc(Cl)c(Cl)c(N)c3Cl)ccc2OC)c1 | -14.2% |
| OCCCNc1nccc(-c2cc(Nc3cccc(Cl)c3)ncn2)n1 | 73.6% (active) |
| COCOc1cc(O)c(C(=O)/C=C/c2ccc(OCOC)c(OCOC)c2)c(OCOC)c1 | -3.45% |
| Cc1cc(C)c2c(c1)c(C)cc1nnc(SCC(=O)NCc3ccco3)n12 | -10.2% |
| Cc1ccsc1C(=O)OCC(=O)NCCc1ccccc1 | -29.4% |
| CC(CCn1cccn1)NC(=O)CCc1nnc(CCc2ccccc2)o1 (centres undefined) | 11.7% |
| C=CCN1C=C(C(=O)c2ccccc2)C(=O)CC1 | -2.55% |
| Cc1nc(COc2cc3oc(=O)cc(C)c3cc2Cl)cs1 | -6.18% |
| Cc1cc(NC(=O)CSc2nccn2-c2ccc([N+](=O)[O-])cc2)no1 | -17% |
| CCCc1noc2c1/C(=N\O)CCC2 | 7.65% |
| CCn1c(C(C)C)n[nH]c1=S | -20.3% |
| Cc1cc2c(cc1C)N(Cc1ccccc1)C1=NCCCN12 | 21.9% |
| CSc1ncccc1C(=O)Nc1cccc(S(=O)(=O)N2CCOCC2)c1 | -16.1% |
| CS(=O)(=O)Nc1ccccc1C(=O)OCC(=O)NC1CC1 | -13.3% |
| CC1(C(=O)O)CCC(C(=O)Nc2ccc(Cl)c(Cl)c2)C1(C)C (centres undefined) | 1.51% |
| Clc1ccc2nc(CSc3ccccc3)cn2c1 | -91.3% |

| SMILES | inhibition |
| --- | --- |
| O=C(NCc1ccccc1Cl)C1CCCN1S(=O)(=O)c1ccc(F)cc1 (centres undefined) | -10.6% |
| N#CC1(NC(=O)COC(=O)CSc2ccc(F)cc2)CCCCC1 | 20.2% |
| O=S(=O)(NCc1ccc2c(c1)OCO2)c1cccc2nsnc12 | -3.02% |
| O=C(CCc1ccc(S(=O)(=O)N2CCOCC2)cc1)Nc1ccc2ccccc2c1 | -5.83% |
| Cc1cc(C)n2nc(C(=O)N(C)C(c3ccccc3)c3ccccc3)nc2n1 | -3.03% |
| N#CCCN(C(=O)Nc1ccc(Cl)c(Cl)c1)C1CCCCC1 | 4.76% |
| CCN(CC)C(=O)CSC1c2ccccc2C(=O)N1c1ccccc1 (centres undefined) | -5.03% |
| CC1CCCCC12NC(=O)N(CC(=O)N1CCN(c3ccccc3)CC1)C2=O (centres undefined) | 1.99% |
| Cc1cc(C)cc(NC(=O)CSCc2cnn(-c3ccccc3)c2-n2cccc2)c1 | 0.69% |
| Cc1cccc(C)c1Cn1c(C)c(C(=O)NCc2cccc(Cl)c2)sc1=O | -0.2% |
| O=C(c1ccc[nH]c1=S)N1CCN(S(=O)(=O)c2ccc(Br)cc2Cl)CC1 | -3.09% |
| CC(=O)NC1C(Oc2ccc(C=O)cc2)OC(COC(C)=O)C(OC(C)=O)C1OC(C)=O (centres undefined) | -13.2% |
| CSCCC(NC(=O)c1ccc(Cl)cc1Cl)C(=O)NNC(=O)c1csc(N2CCOCC2)n1 (centres undefined) | -17% |
| CCCCN(C(=O)CCNC(=O)NC12CC3CC(CC(C3)C1)C2)c1c(N)n(CCCC)c(=O)[nH]c1=O | 4.35% |
| CC1(C)CC(N2CCN(C(c3ccccc3)c3ccccc3)CC2)=CC(=[N+]2CCCCC2)C1 | 77% (active) |
| CCOc1cc(/C=N/NC(=O)c2c(C)nc3ccc(Cl)cn23)ccc1O | 0.11% |
| C=CCC1(CC=C)CCCN1C(=O)c1cc(COc2ccc(-n3cncn3)cc2)on1 | -1.06% |
| C[C@H]1CN([C@@H](C)CO)C(=O)c2cc(Br)cnc2O[C@H]1CN(C)S(=O)(=O)c1cccs1 | -44.2% |
| COc1ccc2c(c1)c(=Cc1ccc(N(C)C)cc1)c1cc(-c3ccccc3)[n+](C)n12 | 64.1% (active) |
| O=C(O)COCC(=O)NCc1csc2ccc(Cl)cc12 | 11.9% |
| Nc1c(N(CCCO)C(=O)C2CCCC2)c(=O)[nH]c(=O)n1Cc1ccccc1 | -4.42% |
| Cn1c(-c2ccc(C(F)(F)F)cc2)cc2onc(-c3ccccc3)c2c1=O | -53.3% |
| Cc1cc(C)nc(-n2ncc3c2CC(c2ccc(C(C)C)cc2)CC3=O)n1 (centres undefined) | -16.7% |

| SMILES | inhibition |
| --- | --- |
| CCn1nc(C)c(CNC(=O)C2CCC(=O)N(Cc3cccc(F)c3)C2)c1C (centres undefined) | -37.5% |
| Cc1ccnc2nc(C(=O)OCC(=O)N(CC(C)C)CC(C)C)nn12 | 2.84% |
| CC12C(=O)N(n3cnnc3)C(=O)C1C1C=CC2C1 (centres undefined) | -10.2% |
| COc1ccc(NC(=O)CN(C)C(=O)CNC(=O)C2CCCCC2)cc1 | 6.97% |
| CCc1ccc(C(=O)N2CCN(S(=O)(=O)c3sc(C(=O)O)c(C)c3C(=O)O)CC2)cc1 | -9.2% |
| c1ccc2cc3c(NCCN4CCOCC4)ccnc3cc2c1 | 61.6% (active) |
| O=c1ccc2c(-c3ccccc3S(=O)(=O)O)c3ccc(O)c(O)c3oc-2c1O | 13.4% |
| CC(C)CN(C(=O)CSc1nncn1C)C1CCS(=O)(=O)C1 (centres undefined) | 14% |
| CCCCOC(=O)NCN1C(=O)C2C3C=CC(C3)C2C1=O (centres undefined) | 1% |
| Cc1cc(NCc2cccnc2)no1 | 25.1% |
| COCCn1c(N)c(NCc2ccccc2)c(=O)[nH]c1=O | -11.5% |
| Cc1oc(C(N)=O)cc1COc1ccc(C(N)=O)cc1 | 11.6% |
| COC(=O)CNC(=O)c1ccc2c(c1)S(=O)(=O)c1ccccc1C2=O | -9.27% |
| CCC(C)NC(=O)c1cc(Cl)ccc1OC (centres undefined) | 3% |
| CCOC(=O)c1ccccc1N1C(=O)C2Sc3[nH]c(=O)sc3C(/C=C/c3ccccc3)C2C1=O (centres undefined) | -1.18% |
| CC1CN(c2nc(-c3ccccc3)nnc2-c2ccccc2)CC(C)O1 (centres undefined) | 10.6% |
| CN(C)/C=C(/C(=O)c1ccccc1Cl)S(C)(=O)=O | -22.7% |
| O=C(NCCN1CCOCC1)c1cc(Sc2cccc(Cl)c2)nc2ccccc12 | -5.48% |
| Cc1ccc(NC(=O)CN2CCC3(O)CCCCC3C2c2ccc3c(c2)OCO3)c(C)c1 (centres undefined) | 5.71% |
| CC(C)(C)c1ccc(Oc2ccc(N)cc2)cc1 | 74% (active) |
